The results in this text go back to PubChem BioAssay.

Where “and” joins values, the source holds several entries; their conditions need not be identical. Identical values can stand only once. Calls of active or inactive are those of the source. Unless noted, how the calls were made is not given here.

The nature of test [1]: compounds binding Alexa647 anti-His antibody – biochemical, small-molecule microarray, 635 nm fluorescence, artefact control for SMM control protein annotation, primary screen (AID 1128).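 Further: score merges feature fluorescence with signal-to-noise for each printed compound spot.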 To be noted: higher = more signal.
Test [2] has as its system Human papillomavirus type 1a E7 protein (residues 1-88). Kind of test: HPV1a E7 small-molecule binders, primary screen, biochemical, small-molecule microarray, residues 1-88, 635 nm (AID 1129). Conditions: small-molecule microarray binding, fluorescence 635 nm; higher = more signal.
In test [3] the target is Focal adhesion kinase 1 (Homo sapiens) (UniProt Q05397). In words: PTK2 protein binding on printed compound slides – biochemical, small-molecule microarray, 635/667 nm fluorescence, BSA, DTT, primary screen (AID 1130).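 Further: composite of spot emission at 667 nm and signal to noise over triplicate slides.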 Conditions: 635 nm fluorescence, higher = more signal.
Sequence of Focal adhesion kinase 1 (Homo sapiens) (Q05397 whole entry, looked up): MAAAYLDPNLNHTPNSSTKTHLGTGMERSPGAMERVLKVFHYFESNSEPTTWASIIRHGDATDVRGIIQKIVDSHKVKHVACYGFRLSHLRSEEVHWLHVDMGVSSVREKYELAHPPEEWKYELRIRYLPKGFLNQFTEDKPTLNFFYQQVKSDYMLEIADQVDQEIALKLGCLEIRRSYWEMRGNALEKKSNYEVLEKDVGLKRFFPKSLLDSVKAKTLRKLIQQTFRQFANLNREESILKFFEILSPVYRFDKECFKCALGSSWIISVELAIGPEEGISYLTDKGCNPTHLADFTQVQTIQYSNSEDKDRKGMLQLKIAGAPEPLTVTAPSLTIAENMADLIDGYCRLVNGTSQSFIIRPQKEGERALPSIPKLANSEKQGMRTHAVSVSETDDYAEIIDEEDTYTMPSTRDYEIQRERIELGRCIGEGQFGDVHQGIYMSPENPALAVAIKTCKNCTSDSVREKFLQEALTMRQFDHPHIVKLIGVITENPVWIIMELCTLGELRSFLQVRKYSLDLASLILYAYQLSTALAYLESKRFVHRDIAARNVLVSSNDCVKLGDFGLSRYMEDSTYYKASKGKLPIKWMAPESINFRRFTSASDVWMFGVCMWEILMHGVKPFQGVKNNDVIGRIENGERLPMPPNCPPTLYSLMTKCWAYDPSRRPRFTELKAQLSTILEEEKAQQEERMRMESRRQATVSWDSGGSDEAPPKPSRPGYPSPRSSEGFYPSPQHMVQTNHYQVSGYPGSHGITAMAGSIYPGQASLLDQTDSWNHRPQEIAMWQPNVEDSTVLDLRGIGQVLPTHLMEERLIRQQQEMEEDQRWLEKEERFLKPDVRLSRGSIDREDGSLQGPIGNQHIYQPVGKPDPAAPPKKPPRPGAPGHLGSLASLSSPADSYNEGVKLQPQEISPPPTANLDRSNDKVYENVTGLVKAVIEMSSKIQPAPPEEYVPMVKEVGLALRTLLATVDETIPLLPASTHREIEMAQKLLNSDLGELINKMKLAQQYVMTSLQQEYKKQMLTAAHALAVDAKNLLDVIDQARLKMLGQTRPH
The test system of test [4] is Fibrinogen (Alexa647-labelled). In words: Alexa647-fibrinogen binding to printed small molecules – biochemical, small-molecule microarray, 635/667 nm fluorescence, artefact control for SMM control-protein annotation, profiling panel (AID 1131).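 Further: z-score merges 667 nm fluorescence with per-spot signal-to-noise over triplicate slides.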 To be noted: fibrinogen-A647 binding fluorescence, higher = more signal.
The target of test [5] is Follistatin (Homo sapiens) (UniProt P19883). Kind of test: FST protein binding to printed compounds – biochemical, small-molecule microarray, 635/667 nm fluorescence, primary screen (AID 1132). To be noted: 635 nm fluorescence, higher = more signal.
Sequence of Follistatin (Homo sapiens) (P19883 whole entry, looked up): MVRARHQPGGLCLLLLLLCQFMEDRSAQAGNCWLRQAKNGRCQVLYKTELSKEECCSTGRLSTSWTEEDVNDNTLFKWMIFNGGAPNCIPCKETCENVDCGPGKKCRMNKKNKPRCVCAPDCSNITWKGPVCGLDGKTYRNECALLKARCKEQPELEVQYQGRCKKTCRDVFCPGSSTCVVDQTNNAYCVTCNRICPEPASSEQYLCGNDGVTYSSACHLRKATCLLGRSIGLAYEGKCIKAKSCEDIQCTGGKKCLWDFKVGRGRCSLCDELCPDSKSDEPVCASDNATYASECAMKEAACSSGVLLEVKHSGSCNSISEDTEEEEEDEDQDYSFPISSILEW
Test [6] concerns the target Fibroblast growth factor 2 (Homo sapiens) (UniProt P09038). Kind of test: basic fibroblast growth factor binding to printed compounds – biochemical, small-molecule microarray, 635/667 nm fluorescence, primary screen (AID 1133). Conditions: FGF2, fluorescence 635/667, higher = more signal.
Test [7] is described as follows: JC-1 mitochondrial potential readout, lung cancer cells – cell-based, A549, JC-1 fluorescence, basal, 24 h, 100 nL, profiling panel (AID 1138).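 Further: A549 lung adenocarcinoma cells under basal conditions with no added stimulus; test concentration not given here.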 Conditions: higher = more signal.
A further test deals with Lefty1. Kind of test: Lefty1 protein binding to printed compounds – biochemical, small-molecule microarray, 635/667 nm fluorescence, primary screen (AID 1139). Conditions: fluorescence 635/667, higher = more signal.
The test system of test [8] is wheat germ agglutinin (Triticum aestivum), Alexa647-labelled. Kind of test: Alexa647-WGA lectin binding to printed small molecules – biochemical, small-molecule microarray, 635/667 nm fluorescence, artefact control for SMM control-protein annotation, profiling panel (AID 1140).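 Further: score merges 667 nm feature emission with signal to noise over triplicate slides.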 To be noted: WGA-A647 binding, 635 nm fluorescence, higher = more signal.
In test [9] the target is Luciferin 4-monooxygenase (Photinus pyralis) (UniProt P08659). Kind of test: inhibition of purified Photinus pyralis luciferase – biochemical, luminescence, purified enzyme, 2006 set, primary screen (AID 1141).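 Further: cell-free assay with purified firefly luciferase at 100 ng per well in PBS; test concentration not given here.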 To be noted: purified firefly luciferase, SteadyGlo luminescence, 30 min; higher = more signal, called active from +8 up or from −8 down.
Sequence of Luciferin 4-monooxygenase (Photinus pyralis) (P08659 whole entry, looked up): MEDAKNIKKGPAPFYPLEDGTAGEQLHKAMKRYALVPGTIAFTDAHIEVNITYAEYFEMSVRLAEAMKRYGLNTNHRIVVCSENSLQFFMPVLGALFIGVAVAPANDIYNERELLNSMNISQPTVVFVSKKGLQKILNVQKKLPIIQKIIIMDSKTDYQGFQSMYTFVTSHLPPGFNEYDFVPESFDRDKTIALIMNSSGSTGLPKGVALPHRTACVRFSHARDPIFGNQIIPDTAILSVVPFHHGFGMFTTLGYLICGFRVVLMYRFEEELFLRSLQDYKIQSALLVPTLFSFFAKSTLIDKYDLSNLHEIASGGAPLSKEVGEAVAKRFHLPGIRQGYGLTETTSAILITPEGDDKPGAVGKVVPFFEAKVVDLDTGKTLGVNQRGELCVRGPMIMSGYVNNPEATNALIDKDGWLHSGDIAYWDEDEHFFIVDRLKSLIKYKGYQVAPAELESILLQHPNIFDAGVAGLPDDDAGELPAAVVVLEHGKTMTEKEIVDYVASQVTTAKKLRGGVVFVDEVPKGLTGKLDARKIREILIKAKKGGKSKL
For test [10], the system named is Wnt5a (protein binding on small-molecule microarray). Kind of test: small molecules binding Wnt5a protein – biophysical, small-molecule microarray, 635/667 nm fluorescence, primary screen (AID 1142).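 Further: fluorescence read at 667 nm with signal to noise per printed feature.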 To be noted: 635 nm fluorescence, higher = more signal.
Test [11] can be described thus: ATP-based viability of Huh7 replicon cells – cell-based, CellTiter-Glo luminescence, basal, 48 h, cytotoxicity control for HCV replication inhibitor project, primary screen (AID 1143).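 Further: Huh7 hepatoma cells carrying a hepatitis C replication reporter with no stimulus; test concentration not given here.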 To be noted: higher = more signal, called active from +8 up or from −8 down. In general terms: A replicon is a self-replicating genome or part of one, used to study replication in cells.

Test [12] is described as follows: Pseudomonas biofilm growth suppression – PAO1 strain, BacTiter-Glo luminescence, LB-PBS, primary screen (AID 1144). To be noted: P. aeruginosa PAO1 biofilm, 12 h, higher = more signal.
Test [13] is described as follows: basal CRE-LacZ reporter activity in PC12 – cell-based, unstimulated, primary screen (AID 1145). To be noted: no forskolin, luminescence, 4.5 h, higher = more signal, called active from +8 up or from −8 down.
Test [14] is described as follows: forskolin-driven CRE-LacZ activity in PC12 – cell-based, CRE-LacZ reporter, forskolin-stimulated, primary screen (AID 1146).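 Further: PC12 cells with 6xCRE LacZ reporter stimulated by forskolin 10 µM; beta-galactosidase reporter signal reflecting CREB driven transcription.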 Conditions: luminescence, 4.5 h, higher = more signal, called active from +8 up or from −8 down.
For test [15], the target named is Streptavidin (Streptomyces avidinii) (UniProt P22629). In words: compounds binding control protein streptavidin – biophysical, small-molecule microarray, 635/667 nm fluorescence, artefact control for SMM compound annotation, primary screen (AID 1147).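 Further: signal reflects streptavidin binding to arrayed compounds as a control protein.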 Conditions: higher = more signal.
Sequence of Streptavidin (Streptomyces avidinii) (P22629 whole entry, looked up): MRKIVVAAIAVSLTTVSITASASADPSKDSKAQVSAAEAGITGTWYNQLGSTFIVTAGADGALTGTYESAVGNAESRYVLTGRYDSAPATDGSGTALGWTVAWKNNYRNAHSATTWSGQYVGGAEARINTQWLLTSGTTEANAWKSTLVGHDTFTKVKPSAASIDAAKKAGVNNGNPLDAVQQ
The nature of test [16]: probe aInhba binding on compound microarray – biochemical, small-molecule microarray, 635/667 nm fluorescence, primary screen (AID 1148).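 Further: score merges 667nm spot fluorescence with signal-to-noise for antibody binding to printed compounds.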 To be noted: higher = more signal.
In test [17] the target is Torsin-1A (Homo sapiens) (UniProt O14656). In words: TOR1A wild-type binding on microarray – cell lysate, small-molecule microarray, lysate, 635/667 nm, primary screen (AID 1149). To be noted: COS7 hTOR1A-WT lysate, 635 nm fluorescence, higher = more signal.
Sequence of Torsin-1A (Homo sapiens) (O14656 whole entry, looked up): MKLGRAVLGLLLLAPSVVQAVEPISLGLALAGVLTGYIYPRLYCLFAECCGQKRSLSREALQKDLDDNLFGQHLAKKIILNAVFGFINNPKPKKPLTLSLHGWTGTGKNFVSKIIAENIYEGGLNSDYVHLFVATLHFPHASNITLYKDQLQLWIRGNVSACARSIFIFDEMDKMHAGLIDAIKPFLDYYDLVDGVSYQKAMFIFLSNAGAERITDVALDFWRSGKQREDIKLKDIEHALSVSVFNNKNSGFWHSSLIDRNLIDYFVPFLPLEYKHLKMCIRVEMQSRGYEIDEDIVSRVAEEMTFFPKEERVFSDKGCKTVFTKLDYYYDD
For test [18] the target is unchanged. Kind of test: torsin A mutant lysate binding on microarrays – cell lysate, small-molecule microarray, COS7 lysate, 635/667 nm fluorescence, primary screen (AID 1150).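 Further: score pools 667 nm emission and signal to noise measuring lysate protein binding.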 Conditions: COS7 hTOR1A mutant lysate, 635 nm fluorescence, higher = more signal.
Test [19] has as its system Sonic hedgehog protein (Shh). Kind of test: Sonic hedgehog microarray binding compounds – biochemical, small-molecule microarray, 635/667 nm fluorescence, primary screen (AID 1151).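 Further: Shh protein binding to compounds spotted on small-molecule microarray slides; score combines spot fluorescence intensity with signal-to-noise across triplicate slides.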 Conditions: 635 nm fluorescence, higher = more signal.

Sequence of Fibroblast growth factor 2 (Homo sapiens) (P09038 whole entry, looked up): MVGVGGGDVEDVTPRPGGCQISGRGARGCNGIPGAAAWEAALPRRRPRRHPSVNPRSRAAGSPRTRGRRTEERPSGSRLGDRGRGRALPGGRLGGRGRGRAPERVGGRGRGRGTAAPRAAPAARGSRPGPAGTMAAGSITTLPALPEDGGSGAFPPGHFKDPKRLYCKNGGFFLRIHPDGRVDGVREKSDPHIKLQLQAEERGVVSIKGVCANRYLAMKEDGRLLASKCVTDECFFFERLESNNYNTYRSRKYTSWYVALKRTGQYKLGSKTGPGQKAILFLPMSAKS

Regarding `C=CCN(CCCC)C(=O)C1N(c2ccc(CCO)cc2)C(=O)C2C(C(=O)O)C3C=CC21O3` (stereo not given), the composite z-score in [1] was -1.5 and -1.42; in [2], -1.48 and -1.18; in test [3], -1.03 and 0.339; in [4] it was -1.01 and -2.98; in test [5] it was -0.852 and -2.67; in [6] it was -0.893 and -2.56. The composite z-score is -1.39 and -3.01 with Lefty1; 0.0666 and -1.56 in test [8]; -0.612 and -0.135 in [10]; -1.29 and -2.12 in [15]; -0.389 and -0.409 in test [16]; -2.4 and -3.13 in the test with Torsin-1A (Homo sapiens) [17]. Besides, the composite z-score in the test with Torsin-1A (Homo sapiens) [18] was -1.86 and -3.82; in test [19], -1.43 and -2.14. Also, the z-score in test [7] was -0.898 and -0.353; in test [9], 1.5 (inactive) and -1.51 (inactive); in test [11], -0.544 (inactive) and -0.336 (inactive); in test [12] it was -0.353 (inactive) and -1.38 (inactive); in test [13], -0.224 (inactive) and 0.0524 (inactive); in [14], -0.153 (inactive) and 0.323 (inactive).
Turning to `C=CCN(CCCCC)C(=O)C1N(CCCCCCO)C(=O)C2C(C(=O)O)C3C=CC21O3` (stereo not given), the composite z-score in test [1] is -2.31 and 0.41; in test [2], -0.813 and -0.519; in test [3] it was -0.687 and -0.922; in [4], -1.63 and -1.36; in [5] it was -2.64 and -1.13; in test [6], -2.25 and -2.14. The composite z-score is -1.55 and -1.07 with Lefty1; -1.8 and -0.883 in test [8]; -0.332 and -1.43 in [10]; -1.69 and -1.59 in [15]; -0.173 and -0.233 in [16]; -2.55 and -3.31 with Torsin-1A (Homo sapiens) [17]. Also, the composite z-score is -1.53 and 0.765 with Torsin-1A (Homo sapiens) [18]; -0.661 and -1.21 in test [19]. Also, the z-score was -0.194 and 0.588 in test [7]; 0.0975 (inactive) and -0.324 (inactive) in [9]; 0.289 (inactive) and 0.729 (inactive) in [11]; 1.69 (inactive) and 2.31 (inactive) in test [12]; 0.333 (inactive) and -0.497 (inactive) in test [13]; -0.587 (inactive) and -0.0866 (inactive) in [14].
Turning to `CCOC(=O)NN=C1C[C@@H](O)[C@@H](O)[C@@H]2[C@@H]3C(=O)N(Cc4ccccc4)C(=O)[C@@H]3CC[C@@H]12`, the composite z-score in [1] was 0.82; in [2], 0.561; in [3], -0.118; in test [4], 0.669; in test [5], 0.408; in test [6] it was 0.371. Moreover, the composite z-score with Lefty1 was 0.665; in test [8] it was 0.0775; in test [10], -0.0099; in test [15], -0.199; in test [16], -0.178; with Torsin-1A (Homo sapiens) [17], 0.832. Moreover, the composite z-score was found to be 0.304 with Torsin-1A (Homo sapiens) [18] and 0.773 in test [19]. Besides, the z-score in [7] was -0.222; in [9], 0.66 (inactive); in test [11], 0.162 (inactive); in test [12] it was -0.0519 (inactive); in test [13] it was 0.52 (inactive); in test [14], 0.0513 (inactive).
In the case of `C=CCN(C(=O)C(c1cccs1)N(CCOCCO)C(=O)/C=C\C(=O)O)c1ccc(OC)cc1` (stereo not given), the composite z-score in test [1] is -0.542 and -1.89; in test [2], -0.923 and -1.57; in [3], -0.303 and -0.67; in test [4], -0.627 and -1.54; in test [5], -0.745 and -1.07; in [6], -0.993 and -1.6. For the same compound, the composite z-score in the test with Lefty1 was -0.208 and -1.45; in test [8], -0.628 and -2.28; in [10], -0.459 and -0.385; in test [15], -1.09 and -2.3; in test [16], -0.128 and -0.208; with Torsin-1A (Homo sapiens) [17], -0.16 and -1.77. In addition, the composite z-score in the test with Torsin-1A (Homo sapiens) [18] is -1.17 and -0.642; in test [19], -0.452 and 0.0229. Moreover, the z-score in test [7] was 0.13 and 1; in test [9], 0.286 (inactive) and -2.02 (inactive); in test [11], -0.751 (inactive) and -0.299 (inactive); in test [12], -2.23 (inactive); in [13] it was -1.58 (inactive) and -0.749 (inactive); in [14], -0.418 (inactive) and -1.15 (inactive).
